Data published in article PMC5540273 (PLoS ONE, 2017).

tested on: ROS1; details: concentration: 1 μM, replicates: in singlicate; n = 1
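Further: KINOMEscan kinase panel screen.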

Structure (SMILES)	%Inh
COc1cccc(C2=C(Nc3ccc(Cl)c(C(=O)O)c3)C(=O)NC2=O)c1 [SB-390769]	0%
COc1cccc(NC(=O)NC2CCN(c3ccnc(Nc4cc(OC)c(OC)c(OC)c4)n3)C2)c1 (centres unmarked) [GSK1379763]	23%
Cn1cc(-c2ccc3c(c2)CCN3C(=O)Cc2cccc(F)c2)c2c(N)ncnc21 [GSK2603358]	21%
CC(=O)N1CCN(c2ccc(Nc3nccc(-c4sc(C(C)C)nc4-c4cccc(NS(=O)(=O)c5cccc(Cl)c5)c4)n3)cn2)CC1 [GSK1660437]	21%
CN(C)Cc1ccc(-c2ccc3c(Nc4ccc(Oc5ccccn5)cc4)ccnc3c2)o1 [GW567148]	0%
